Assay results published in PubChem BioAssay AID2099 (Broad Institute, 2009).
The campaign covered roughly 330,000 compounds. About 230 (0.07%) were called active. Many of the other results were omitted from the sample, so actives are more common in it than they were. A number with no mark means an inactive call.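 How the source made its calls: active means more than half of a compound's replicate wells show inhibition beyond 50%, single wells judged on their own value; inconclusive means some, but no more than half, of replicates pass 50% inhibition; inactive means no replicate passes 50% inhibition.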

molecular target: Lysine-specific demethylase 4C (Homo sapiens) (UniProt Q9H3R0); test: JMJD2C H3K9me3 demethylation blockers – biochemical, fluorescence, DELFIA europium, primary screen (AID 2099); details: GST-JMJD2C(1-420) H3K9me3 demethylation, at 2.35 µM, stronger effect = higher value;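 further: signal counts dimethyl H3K9 product captured on neutravidin plate; 0% = median of DMSO wells and 100% = 0.3 times that DMSO median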
Sequence (Q9H3R0 1-420 limits assumed): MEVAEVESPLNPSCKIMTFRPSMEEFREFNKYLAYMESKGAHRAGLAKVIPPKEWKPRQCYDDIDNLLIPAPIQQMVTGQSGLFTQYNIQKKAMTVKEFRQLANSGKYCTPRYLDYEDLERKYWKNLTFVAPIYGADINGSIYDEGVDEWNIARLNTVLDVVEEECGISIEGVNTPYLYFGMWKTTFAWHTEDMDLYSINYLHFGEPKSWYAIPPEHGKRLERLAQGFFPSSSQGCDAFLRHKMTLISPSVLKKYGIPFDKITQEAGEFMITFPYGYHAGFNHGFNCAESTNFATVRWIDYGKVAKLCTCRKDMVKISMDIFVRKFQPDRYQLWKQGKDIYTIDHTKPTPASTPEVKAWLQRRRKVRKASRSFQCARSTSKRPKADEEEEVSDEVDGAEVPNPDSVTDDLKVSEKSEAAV

Structure (SMILES)	inhibition
COc1ccc(C(CC(=O)c2ccccc2)S(=O)(=O)c2ccccc2)cc1 (centres undefined)	-0.656%
Cc1[nH]c(C)c(S(=O)(=O)N2CCN(c3cccc(C(F)(F)F)c3)CC2)c1C(=O)N1CCCCC1	30%
CSc1ccccc1NC(=O)c1cc(C2CC2)on1	4.43%
CCOc1ccc(C(C)=O)cc1COC(=O)c1cnc(Cl)c(Cl)c1	-8.14%
O=c1ccc2c(-c3ccccc3S(=O)(=O)O)c3ccc(O)c(O)c3oc-2c1O	79.5% (active)
COC(=O)C1C(=O)CC(C)(O)C(C(=O)OC)C1c1ccc2c(c1)OCO2 (centres undefined)	-4.99%
Cc1cc(=O)n2nc(N3CCC(C(=O)Nc4c(F)c(F)c(F)c(F)c4F)CC3)sc2n1	1.58%
N#CCc1c(C#N)c(N)nc(N2CCCC2)c1C#N	1.17%
CN1CCN(CC#CCC2(O)c3ccccc3-c3ccccc32)CC1	-1.35%
C[C@H](C(=O)CC(=O)OC(C)(C)C)[C@H](O)c1ccc(C(F)(F)F)cc1	1.41%
C/C(=N\NC(=O)CCn1nc(C)cc1C)C(C)(C)C	-1.66%
O=C(NCc1ccc(F)cc1)C(c1ccccc1)N(C(=O)c1csnn1)C1CC1 (centres undefined)	-35.4%
O=C(NCc1cccs1)c1ccc(CS(=O)Cc2ccccc2Cl)o1 (centres undefined)	-4.03%
O=C(NCCNc1ccc([N+](=O)[O-])cc1)c1cccc2c(Br)cccc12	7.15%
COc1ccc([N+](=O)[O-])cc1NC(=O)CC1SC(=Nc2cccc(C)c2C)N(/N=C(\C)c2ccc(C)cc2)C1=O (centres undefined)	-21.9%
COc1ccc(NC(=O)CN(C)C(=O)c2cccc(S(=O)(=O)N3CCN(c4ccccc4)CC3)c2)cc1	38.9%
CC(C)Cn1c(N2CCN(C(=O)/C=C/c3ccccc3)CC2)nc2ccccc21	12%
CCC1(C)N(O)C(C)(C)C(c2ccc(OC)cc2)=[N+]1[O-] (centres undefined)	1.82%
CCN1CCC2(CC1)N=C(c1ccc(F)cc1)C(=S)N2C(=O)c1ccc(C)cc1	-5.72%
Cc1sc2ncn(CC(=O)NCCCC(=O)N(C)Cc3ccccc3)c(=O)c2c1C	3.53%
O=C(NCc1ccccc1Cl)NC(=O)c1csc([N+](=O)[O-])c1	-1.75%
CC(C)=CCN1CCN(Cc2cc3ccccc3[nH]2)CC1CCO (centres undefined)	-4.87%
COc1ccc(-c2noc(CCCC(=O)NC3CCCC3)n2)cc1OC	0.509%
Cc1ccc2nc(C)c3c(c2c1)N(c1ccccc1)CC3	0.549%
